# Measured values taken from the supplement of paper PMC13380429.
# Tests used:
# [1] = tested on: Vero E6 infected with SARS-CoV-2; assay: morphology score (similarity to uninfected cells); higher = more like uninfected cells; conditions: 24 h
# [2] = tested on: Vero E6 infected with SARS-CoV-2; assay: SARS-CoV-2 infection rate relative to infected DMSO; higher = more infection, active = 60 or less; conditions: 24 h
Compound,morphology score [1],SARS-CoV-2 infection rate [2]
Nc1nc(Nc2ccc(S(N)(=O)=O)cc2)nn1C(=O)c1c(F)cccc1F (0.833333 µM),-0.114,120% (inactive)
NCCC[C@H](N)C(=O)O [ornithine] (10 µM),0.101,96.5% (inactive)
COC1CCN(c2cccc(-c3cc(NC(C)=O)nc(-n4nc(C)cc4C)n3)n2)CC1 (10 µM),-0.0121,104% (inactive)
CN(C)CC(c1ccc(O)cc1)C1(O)CCCCC1 (stereo not given) [desvenlafaxine] (10 µM),0.0229,106% (inactive)
COc1cc2c(NC3CCN(C(C)C)CC3)nc(N3CCC(F)(F)CC3)nc2cc1OCCCN1CCCC1 (10 µM),0.243,25.5% (active)
CC(=O)N(CC(O)CN(C(C)=O)c1c(I)c(C(=O)NCC(O)CO)c(I)c(C(=O)NCC(O)CO)c1I)c1c(I)c(C(=O)NCC(O)CO)c(I)c(C(=O)NCC(O)CO)c1I (stereo not given) [iodixanol] (10 µM),-0.0966,114% (inactive)
Cc1c(-c2ccc(-c3ccccc3F)cc2)nc2ccc(F)cc2c1C(=O)O [brequinar] (10 µM),0.115,95% (inactive)
Cc1ccc(C(=O)c2cc(O)c(O)c([N+](=O)[O-])c2)cc1 [tolcapone] (10 µM),0.192,110% (inactive)
CN1CCN(c2cc(-c3ccccc3)nc(N)n2)CC1 (10 µM),0.206,94.5% (inactive)
O=C(/C=C/c1cccnc1)NCCCCC1CCN(C(=O)c2ccccc2)CC1 (0.833333 µM),-0.0966,94% (inactive)
CC(C)c1ccc(C(=O)c2cccs2)c(SCCCCCCCCN(C)C)n1 (0.833333 µM),0.361,94.5% (inactive)
CCCSc1ccc2[nH]c(NC(=O)OC)nc2c1 [albendazole] (0.833333 µM),0.0557,98% (inactive)
CN1CCN(CCCCN2C(=O)CN(/N=C/c3ccc(-c4ccc(Cl)cc4)o3)C2=O)CC1 [azimilide] (10 µM),0.0199,102% (inactive)
CCOC(=O)[C@H](Cc1ccccc1)NC(=O)c1cc(Cl)c(OCCN2CCN(C)CC2)c(Cl)c1O (10 µM),0.414,76.5% (inactive)
C=C1C[C@@]2(O)O[C@@]3(C[C@H]2C(C)C)[C@@H](C)CC[C@@H]13 [curcumol] (10 µM),0.157,106% (inactive)
COc1ccc(N2CCOCC2)c2sc(NC(=O)N3CCC(C)(O)CC3)nc12 [tozadenant] (10 µM),0.275,97% (inactive)
NC1=NC(=O)N([C@H]2C[C@H](O)[C@@H](CO)O2)CN1 (10 µM),0.0264,106% (inactive)
CN[C@@H](C)[C@H]1[C@H](O)C[C@@]2(C)[C@@H]3CC[C@H]4C(C)(C)[C@@H](NC)CC[C@@]45C[C@@]35CC[C@]12C [cyclovirobuxin-D] (10 µM),0.331,97% (inactive)
O=C(O)c1cc2occc2[nH]1 (10 µM),-0.103,109% (inactive)
Nc1cccc2c(=O)[nH][nH]c(=O)c12 [monosodium-alpha-luminol] (10 µM),0.000532,104% (inactive)

Compound,morphology score [1],SARS-CoV-2 infection rate [2]
CNC(=O)c1ccc2cc([C@@]3(O)CCn4cncc43)ccc2c1 [orteronel] (10 µM),0.0827,106% (inactive)
Oc1ccc(/C=C/c2cc(O)cc(O)c2)cc1 [resveratrol] (10 µM),0.0102,104% (inactive)
COc1ccncc1C(=O)NC(=O)Nc1ccc(-c2ccccc2)c(C(F)(F)F)c1 [S1P1-agonist-III] (10 µM),-0.0188,100% (inactive)
CCN(CCCc1ccccc1)CCCc1ccccc1 [alverine] (10 µM),0.397,62% (inactive)
COC(=O)CCC(=O)CN [methyl-aminolevulinate] (10 µM),0.118,90% (inactive)
COc1ccc(CC2NCCc3c2[nH]c2ccc(C)cc32)c(Cl)c1OC (stereo not given) (0.833333 µM),-0.0343,104% (inactive)
C[C@]12CCC(=O)C[C@@H]1CC[C@@H]1[C@@H]2CC[C@]2(C)C=CC[C@@H]12 [androstenone] (10 µM),-0.064,112% (inactive)
N[C@H]1C(O)O[C@H](CO)[C@@H](O)[C@@H]1O (mixture of isomers) [glucosamine] (10 µM),-0.0432,105% (inactive)
O[C@@H](Cc1ccncc1)C(Cl)(Cl)Cl (10 µM),0.21,83.5% (inactive)
COc1ccc2[nH]c([S+]([O-])Cc3ncc(C)c(OC)c3C)nc2c1 (stereo not given) [omeprazole-magnesium] (10 µM),-0.138,116% (inactive)
C[C@@H](c1nc(-c2ccc(C#N)cc2)cs1)[C@](O)(Cn1cncn1)c1ccc(F)cc1F [ravuconazole] (10 µM),0.0292,107% (inactive)
CC(C)(C)Cn1c(N)nc2ccc(-c3[nH]c(C(C)(C)C)nc3-c3ccc(F)cc3)nc21 (10 µM),-0.205,111% (inactive)
COc1ccc(CCN)cc1OC [homoveratrylamine] (10 µM),-0.0152,118% (inactive)
CS(=O)(=O)Nc1c(O)ccc2c1CCC[C@H]2C1=NCCN1 (10 µM),0.0346,110% (inactive)
CCN1CCN(c2ccc(C(C)(C)NC(=O)c3cc4[nH]c5ccccc5c(=O)c4cc3F)cn2)CC1 (10 µM),0.572,55% (active)
FC(F)(F)c1ccc(CNc2ccc(Cc3c[nH]c4ncc(Cl)cc34)cn2)cn1 [pexidartinib] (10 µM),0.473,77.5% (inactive)
CCN1CCCC1=O [1-ethyl-2-pyrrolidone] (10 µM),0.128,104% (inactive)
O=c1c(-c2ccc(O)cc2)coc2c([C@@H]3O[C@H](CO)[C@@H](O)[C@H](O)[C@H]3O)c(O)ccc12 [kakonein] (10 µM),-0.0186,103% (inactive)
CCNC(=O)C[C@@H]1N=C(c2ccc(Cl)cc2)c2cc(OC)ccc2-n2c(C)nnc21 (10 µM),-0.0652,106% (inactive)
Nc1nccc2c1ncn2[C@@H]1O[C@H](CO)[C@@H](O)[C@@H]1O [3-deazaadenosine] (10 µM),0.123,106% (inactive)

Compound,morphology score [1],SARS-CoV-2 infection rate [2]
CC(C)c1nc(CN(C)C(=O)N[C@H](C(=O)N[C@@H](Cc2ccccc2)C[C@H](O)[C@H](Cc2ccccc2)NC(=O)OCc2cncs2)C(C)C)cs1 [Ritonavir] (10 µM),0.0318,95% (inactive)
Cc1noc(C)c1-c1cc(O)cc([C@@H](O)c2ccccc2)c1 (10 µM),0.154,104% (inactive)
COC(=O)[C@H](CC(C)C)NC(=O)[C@@H](N)CC(C)C [leucylleucine-methyl-ester] (10 µM),0.113,99.5% (inactive)
FCc1ccc(OCCOc2ccc(Cl)cc2Cl)c(Cl)n1 (10 µM),-0.0669,116% (inactive)
CO[C@@H]1[C@@H](OC(N)=O)[C@@H](O)[C@H](Oc2ccc3c(O)c(NC(=O)c4ccc(O)c(CC=C(C)C)c4)c(=O)oc3c2C)OC1(C)C [novobiocin] (10 µM),0.165,95% (inactive)
CC(SC(=O)c1cccs1)C(=O)NCC(=O)O (stereo not given) [stepronin] (10 µM),-0.0157,113% (inactive)
CN1CCc2c(c3ccccc3n2Cc2ccc(C(=O)NO)cc2)C1 [tubastatin-A] (0.833333 µM),0.115,95.5% (inactive)
O=C(O)CCCN1CCC(O[C@@H](c2ccc(Cl)cc2)c2ccccn2)CC1 [bepotastine] (10 µM),0.0921,90% (inactive)
CCOC(=O)c1c(O)nc2cccc3c2c1-c1ccccc1C3=O (10 µM),-0.157,117% (inactive)
"O=[N+]([O-])/C=C/c1ccc2c(c1)OCO2 [3,4-methylenedioxy-beta-nitrostyrene] (10 µM)",0.58,41% (active)
OCC(O)CN1CCN(c2ccccc2)CC1 (stereo not given) [dropropizine] (10 µM),0.106,103% (inactive)
CN(C)Cc1ccc(S(=O)(=O)n2ccc(/C=C/C(=O)NO)c2)cc1 [resminostat] (0.833333 µM),-0.101,116% (inactive)
C1CCC(/N=C(\NC23CC4CC(CC(C4)C2)C3)N2CCOCC2)CC1 (10 µM),-0.0395,110% (inactive)
C1Cc2[nH]nc(-c3nn[nH]n3)c2C1 (10 µM),-0.0417,109% (inactive)
NC(=O)c1ccc(F)c2c1C[C@@H](N(C1CCC1)C1CCC1)CO2 [robalzotan] (10 µM),0.00904,100% (inactive)
CC(C)Cn1cnc2c1c(=O)n(C)c(=O)n2C [isbufylline] (10 µM),-0.0146,106% (inactive)
CS(=O)(=O)c1ccc(C2=C(c3ccccc3)C(=O)OC2)cc1 [rofecoxib] (10 µM),0.0705,96.5% (inactive)
COc1ccc(S(=O)(=O)Nc2cccnc2Nc2ccc(O)cc2)cc1 (10 µM),-0.213,106% (inactive)
CC(C)NCC(O)c1ccc2ccccc2c1 (stereo not given) [pronethalol] (10 µM),-0.0652,104% (inactive)
Cc1ccc(S(N)(=O)=O)cc1 [para-toluenesulfonamide] (10 µM),-0.0434,106% (inactive)
